Measurements as given in the supplement of paper PMC11732987, “Enantioselective OTUD7B fragment discovery through chemoproteomics screening and high-throughput optimisation” (Communications Chemistry, 2025).

What was measured:
Assay in all cases: log2 ratio of Biotin-Ahx-Ub-VS probe labelling (fragment/DMSO); higher = less target engagement (more negative = stronger competition), active = hit call of the paper (q ≤ 0.05, log2 ratio ≤ -1)
Settings in all cases: compound concentration: 200 uM; treatment time: 3 h
USP42 = biological target: T1, USP42 (UniProt Q9H9J4)
T1 sequence (whole entry): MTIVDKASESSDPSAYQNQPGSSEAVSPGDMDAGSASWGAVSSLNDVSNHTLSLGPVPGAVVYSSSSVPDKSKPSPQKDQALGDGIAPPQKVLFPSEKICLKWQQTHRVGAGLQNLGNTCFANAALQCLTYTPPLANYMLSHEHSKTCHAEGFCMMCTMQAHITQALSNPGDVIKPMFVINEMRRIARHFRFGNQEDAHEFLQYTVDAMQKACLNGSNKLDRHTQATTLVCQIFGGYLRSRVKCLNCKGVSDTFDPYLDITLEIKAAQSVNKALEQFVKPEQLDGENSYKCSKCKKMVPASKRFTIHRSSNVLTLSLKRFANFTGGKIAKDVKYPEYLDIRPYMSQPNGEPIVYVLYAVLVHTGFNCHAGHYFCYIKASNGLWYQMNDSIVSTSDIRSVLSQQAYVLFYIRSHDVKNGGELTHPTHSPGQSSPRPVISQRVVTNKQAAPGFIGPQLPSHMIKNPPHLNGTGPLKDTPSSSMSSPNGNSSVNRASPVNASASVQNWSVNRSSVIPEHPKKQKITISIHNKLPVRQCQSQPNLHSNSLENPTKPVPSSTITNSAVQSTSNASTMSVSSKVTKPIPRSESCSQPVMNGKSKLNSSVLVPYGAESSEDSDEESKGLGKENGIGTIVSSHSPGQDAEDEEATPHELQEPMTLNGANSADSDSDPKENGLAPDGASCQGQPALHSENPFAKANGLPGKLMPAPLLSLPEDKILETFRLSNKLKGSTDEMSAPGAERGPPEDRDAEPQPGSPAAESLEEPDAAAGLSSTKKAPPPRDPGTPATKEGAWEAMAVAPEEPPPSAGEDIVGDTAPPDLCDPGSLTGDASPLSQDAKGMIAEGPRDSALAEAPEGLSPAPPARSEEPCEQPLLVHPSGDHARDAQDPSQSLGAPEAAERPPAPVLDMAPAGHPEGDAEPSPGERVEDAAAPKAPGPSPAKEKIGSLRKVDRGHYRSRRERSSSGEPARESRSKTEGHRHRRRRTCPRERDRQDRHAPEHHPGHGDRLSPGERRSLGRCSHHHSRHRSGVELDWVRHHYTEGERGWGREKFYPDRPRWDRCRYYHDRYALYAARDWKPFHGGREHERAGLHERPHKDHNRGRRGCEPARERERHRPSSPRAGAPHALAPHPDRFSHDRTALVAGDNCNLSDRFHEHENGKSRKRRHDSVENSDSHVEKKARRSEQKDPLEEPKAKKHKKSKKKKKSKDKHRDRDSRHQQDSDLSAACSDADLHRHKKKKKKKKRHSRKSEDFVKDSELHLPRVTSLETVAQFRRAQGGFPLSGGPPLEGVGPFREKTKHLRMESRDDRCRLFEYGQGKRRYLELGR
In short: (§1)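 Labelled DUBs from HEK293T lysate were NeutrAvidin-enriched, digested with LysC and trypsin, and run by diaPASEF LC-MS/MS. Before that, each 495 µg sample in Tris/CHAPS/IGEPAL buffer with protease inhibitors was treated in triplicate with fragment at 200 µM or vehicle for 3 h, then with Biotin-Ahx-Ub-VS at 0.5 µM final for 1 h. Values are average log2 ratios of fragment over vehicle by unpaired t-test, based on global-median-normalised Spectronaut label-free quantities from proteins with ≥2 unique peptides.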

USP46 = USP46 (UniProt P62068)
Sequence of USP46 (P62068 whole entry): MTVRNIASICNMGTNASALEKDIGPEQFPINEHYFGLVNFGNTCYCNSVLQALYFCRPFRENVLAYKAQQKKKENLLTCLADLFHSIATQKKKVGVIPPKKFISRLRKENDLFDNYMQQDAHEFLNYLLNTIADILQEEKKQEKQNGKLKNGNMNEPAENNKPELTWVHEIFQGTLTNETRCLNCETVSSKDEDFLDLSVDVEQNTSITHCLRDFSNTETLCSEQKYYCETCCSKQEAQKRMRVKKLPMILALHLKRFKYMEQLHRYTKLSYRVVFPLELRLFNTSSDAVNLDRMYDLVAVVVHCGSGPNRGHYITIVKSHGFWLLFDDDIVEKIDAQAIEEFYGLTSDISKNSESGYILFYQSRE
In short: as §1

USP47 = biological target: T2, USP47 (UniProt Q96K76)
T2 sequence (whole entry): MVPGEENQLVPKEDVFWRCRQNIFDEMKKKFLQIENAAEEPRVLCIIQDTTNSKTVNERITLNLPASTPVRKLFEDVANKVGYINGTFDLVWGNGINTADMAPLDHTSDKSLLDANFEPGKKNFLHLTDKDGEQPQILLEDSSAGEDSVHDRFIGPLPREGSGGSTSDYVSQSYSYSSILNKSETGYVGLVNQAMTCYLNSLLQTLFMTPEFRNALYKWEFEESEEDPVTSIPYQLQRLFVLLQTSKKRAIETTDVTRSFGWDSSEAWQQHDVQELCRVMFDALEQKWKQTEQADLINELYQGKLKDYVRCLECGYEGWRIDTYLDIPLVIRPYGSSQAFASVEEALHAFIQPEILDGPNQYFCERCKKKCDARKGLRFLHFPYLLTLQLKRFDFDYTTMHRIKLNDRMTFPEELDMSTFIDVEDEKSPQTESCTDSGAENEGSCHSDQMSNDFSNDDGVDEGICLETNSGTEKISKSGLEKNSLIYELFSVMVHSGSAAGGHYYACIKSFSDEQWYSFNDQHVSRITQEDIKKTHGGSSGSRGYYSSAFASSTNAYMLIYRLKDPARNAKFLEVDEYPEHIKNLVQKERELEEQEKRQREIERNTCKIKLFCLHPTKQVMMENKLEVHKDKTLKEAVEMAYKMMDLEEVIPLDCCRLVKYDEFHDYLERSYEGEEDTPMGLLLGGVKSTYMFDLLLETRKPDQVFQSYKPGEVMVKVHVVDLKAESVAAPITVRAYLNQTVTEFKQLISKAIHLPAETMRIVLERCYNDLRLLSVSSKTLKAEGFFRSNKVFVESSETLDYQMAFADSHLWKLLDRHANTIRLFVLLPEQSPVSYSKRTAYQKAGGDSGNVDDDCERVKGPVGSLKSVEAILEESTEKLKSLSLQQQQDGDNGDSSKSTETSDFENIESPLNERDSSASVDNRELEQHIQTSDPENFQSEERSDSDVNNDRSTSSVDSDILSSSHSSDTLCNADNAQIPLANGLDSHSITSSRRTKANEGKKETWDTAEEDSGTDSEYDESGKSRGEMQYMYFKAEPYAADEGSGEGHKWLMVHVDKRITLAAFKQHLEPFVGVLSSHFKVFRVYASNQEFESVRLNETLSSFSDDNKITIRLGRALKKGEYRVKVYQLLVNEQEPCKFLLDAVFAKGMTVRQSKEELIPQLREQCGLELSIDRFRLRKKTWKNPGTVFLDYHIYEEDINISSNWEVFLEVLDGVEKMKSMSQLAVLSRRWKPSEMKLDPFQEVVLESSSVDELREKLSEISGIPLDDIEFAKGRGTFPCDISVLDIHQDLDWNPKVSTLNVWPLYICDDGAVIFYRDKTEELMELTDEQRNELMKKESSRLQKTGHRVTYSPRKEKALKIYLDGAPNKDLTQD
In short: as §1

USP48 = biological target: T3, USP48 (UniProt Q86UV5)
T3 sequence (whole entry): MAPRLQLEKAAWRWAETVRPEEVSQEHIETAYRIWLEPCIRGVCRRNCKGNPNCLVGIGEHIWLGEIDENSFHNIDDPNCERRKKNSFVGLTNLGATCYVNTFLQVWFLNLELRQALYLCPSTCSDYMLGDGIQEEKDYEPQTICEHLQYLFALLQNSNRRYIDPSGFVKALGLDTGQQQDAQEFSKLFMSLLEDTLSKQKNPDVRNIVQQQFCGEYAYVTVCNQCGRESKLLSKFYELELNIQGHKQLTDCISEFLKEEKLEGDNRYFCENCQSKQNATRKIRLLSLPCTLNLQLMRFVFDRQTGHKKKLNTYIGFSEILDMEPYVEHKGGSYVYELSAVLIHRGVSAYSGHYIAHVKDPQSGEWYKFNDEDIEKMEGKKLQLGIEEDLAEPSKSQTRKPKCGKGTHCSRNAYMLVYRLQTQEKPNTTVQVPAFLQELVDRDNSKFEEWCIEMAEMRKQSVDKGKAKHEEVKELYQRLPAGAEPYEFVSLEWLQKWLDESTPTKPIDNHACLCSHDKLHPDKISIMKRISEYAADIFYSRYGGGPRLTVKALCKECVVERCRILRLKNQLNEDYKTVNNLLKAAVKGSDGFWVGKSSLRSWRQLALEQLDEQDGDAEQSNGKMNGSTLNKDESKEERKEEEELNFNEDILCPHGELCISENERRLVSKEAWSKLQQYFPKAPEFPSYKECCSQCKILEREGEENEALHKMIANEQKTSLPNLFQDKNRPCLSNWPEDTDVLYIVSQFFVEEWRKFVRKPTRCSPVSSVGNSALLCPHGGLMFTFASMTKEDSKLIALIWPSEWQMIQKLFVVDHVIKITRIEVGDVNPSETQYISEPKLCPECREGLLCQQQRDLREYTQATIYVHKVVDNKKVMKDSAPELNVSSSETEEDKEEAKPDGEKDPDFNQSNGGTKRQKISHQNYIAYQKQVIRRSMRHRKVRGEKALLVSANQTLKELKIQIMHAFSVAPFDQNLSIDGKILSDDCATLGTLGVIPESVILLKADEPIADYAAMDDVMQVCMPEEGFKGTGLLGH
In short: as §1

USP5 = biological target: T4, USP5 (UniProt P45974)
T4 sequence (whole entry): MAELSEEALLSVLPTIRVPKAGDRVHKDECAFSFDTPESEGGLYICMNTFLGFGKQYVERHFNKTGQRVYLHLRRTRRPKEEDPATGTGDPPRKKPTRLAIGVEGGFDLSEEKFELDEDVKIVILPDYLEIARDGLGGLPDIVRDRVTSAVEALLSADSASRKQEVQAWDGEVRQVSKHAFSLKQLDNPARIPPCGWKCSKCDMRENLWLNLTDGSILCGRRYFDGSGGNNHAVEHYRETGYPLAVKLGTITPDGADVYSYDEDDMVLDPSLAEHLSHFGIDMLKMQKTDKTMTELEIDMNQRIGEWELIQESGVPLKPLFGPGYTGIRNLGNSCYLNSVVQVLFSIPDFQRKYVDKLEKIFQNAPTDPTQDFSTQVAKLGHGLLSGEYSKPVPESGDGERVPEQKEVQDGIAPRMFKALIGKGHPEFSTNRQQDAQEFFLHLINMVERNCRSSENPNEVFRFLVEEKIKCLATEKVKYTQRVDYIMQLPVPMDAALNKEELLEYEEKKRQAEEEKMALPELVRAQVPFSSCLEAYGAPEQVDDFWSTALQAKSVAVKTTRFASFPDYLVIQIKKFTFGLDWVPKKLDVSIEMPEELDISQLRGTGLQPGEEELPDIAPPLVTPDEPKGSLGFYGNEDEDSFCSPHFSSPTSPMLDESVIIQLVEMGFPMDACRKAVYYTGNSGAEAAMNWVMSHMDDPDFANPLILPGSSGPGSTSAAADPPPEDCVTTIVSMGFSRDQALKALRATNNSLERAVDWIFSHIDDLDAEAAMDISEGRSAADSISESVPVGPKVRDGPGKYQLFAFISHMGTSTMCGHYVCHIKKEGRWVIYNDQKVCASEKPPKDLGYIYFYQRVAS
In short: as §1

USP54 = USP54 (UniProt Q70EL1)
In short: as §1

USP7 = USP7 (UniProt Q93009)
Sequence of USP7 (Q93009 whole entry, looked up): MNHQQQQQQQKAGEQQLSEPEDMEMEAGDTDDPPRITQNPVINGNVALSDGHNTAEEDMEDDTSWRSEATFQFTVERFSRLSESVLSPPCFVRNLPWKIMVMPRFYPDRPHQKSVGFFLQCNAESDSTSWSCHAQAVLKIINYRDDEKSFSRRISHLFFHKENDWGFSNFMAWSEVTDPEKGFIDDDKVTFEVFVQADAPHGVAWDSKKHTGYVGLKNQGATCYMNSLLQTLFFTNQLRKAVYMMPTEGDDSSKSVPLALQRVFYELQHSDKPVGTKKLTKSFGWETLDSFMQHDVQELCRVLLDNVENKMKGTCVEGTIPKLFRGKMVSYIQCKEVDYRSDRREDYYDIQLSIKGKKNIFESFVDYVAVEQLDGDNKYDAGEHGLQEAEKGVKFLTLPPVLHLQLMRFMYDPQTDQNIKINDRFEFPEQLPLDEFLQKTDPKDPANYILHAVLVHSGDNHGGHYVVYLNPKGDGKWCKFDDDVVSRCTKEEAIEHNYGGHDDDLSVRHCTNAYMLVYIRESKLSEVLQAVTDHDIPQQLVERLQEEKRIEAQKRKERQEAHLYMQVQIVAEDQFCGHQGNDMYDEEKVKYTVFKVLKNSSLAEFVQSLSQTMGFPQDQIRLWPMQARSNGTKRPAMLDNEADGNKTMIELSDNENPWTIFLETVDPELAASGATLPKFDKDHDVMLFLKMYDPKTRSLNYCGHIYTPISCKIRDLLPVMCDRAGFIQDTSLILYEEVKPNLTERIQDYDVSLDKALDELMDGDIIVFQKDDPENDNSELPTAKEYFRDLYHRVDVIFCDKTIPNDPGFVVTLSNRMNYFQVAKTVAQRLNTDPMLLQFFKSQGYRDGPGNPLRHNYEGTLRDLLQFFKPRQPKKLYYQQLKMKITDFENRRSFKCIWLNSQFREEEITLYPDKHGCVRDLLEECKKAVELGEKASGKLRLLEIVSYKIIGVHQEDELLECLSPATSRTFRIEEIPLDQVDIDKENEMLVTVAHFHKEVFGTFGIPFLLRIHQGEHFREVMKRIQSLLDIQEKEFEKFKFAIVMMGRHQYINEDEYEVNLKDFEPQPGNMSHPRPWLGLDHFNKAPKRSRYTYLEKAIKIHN
In short: as §1

USP8 = biological target: T5, USP8 (UniProt P40818)
T5 sequence (whole entry): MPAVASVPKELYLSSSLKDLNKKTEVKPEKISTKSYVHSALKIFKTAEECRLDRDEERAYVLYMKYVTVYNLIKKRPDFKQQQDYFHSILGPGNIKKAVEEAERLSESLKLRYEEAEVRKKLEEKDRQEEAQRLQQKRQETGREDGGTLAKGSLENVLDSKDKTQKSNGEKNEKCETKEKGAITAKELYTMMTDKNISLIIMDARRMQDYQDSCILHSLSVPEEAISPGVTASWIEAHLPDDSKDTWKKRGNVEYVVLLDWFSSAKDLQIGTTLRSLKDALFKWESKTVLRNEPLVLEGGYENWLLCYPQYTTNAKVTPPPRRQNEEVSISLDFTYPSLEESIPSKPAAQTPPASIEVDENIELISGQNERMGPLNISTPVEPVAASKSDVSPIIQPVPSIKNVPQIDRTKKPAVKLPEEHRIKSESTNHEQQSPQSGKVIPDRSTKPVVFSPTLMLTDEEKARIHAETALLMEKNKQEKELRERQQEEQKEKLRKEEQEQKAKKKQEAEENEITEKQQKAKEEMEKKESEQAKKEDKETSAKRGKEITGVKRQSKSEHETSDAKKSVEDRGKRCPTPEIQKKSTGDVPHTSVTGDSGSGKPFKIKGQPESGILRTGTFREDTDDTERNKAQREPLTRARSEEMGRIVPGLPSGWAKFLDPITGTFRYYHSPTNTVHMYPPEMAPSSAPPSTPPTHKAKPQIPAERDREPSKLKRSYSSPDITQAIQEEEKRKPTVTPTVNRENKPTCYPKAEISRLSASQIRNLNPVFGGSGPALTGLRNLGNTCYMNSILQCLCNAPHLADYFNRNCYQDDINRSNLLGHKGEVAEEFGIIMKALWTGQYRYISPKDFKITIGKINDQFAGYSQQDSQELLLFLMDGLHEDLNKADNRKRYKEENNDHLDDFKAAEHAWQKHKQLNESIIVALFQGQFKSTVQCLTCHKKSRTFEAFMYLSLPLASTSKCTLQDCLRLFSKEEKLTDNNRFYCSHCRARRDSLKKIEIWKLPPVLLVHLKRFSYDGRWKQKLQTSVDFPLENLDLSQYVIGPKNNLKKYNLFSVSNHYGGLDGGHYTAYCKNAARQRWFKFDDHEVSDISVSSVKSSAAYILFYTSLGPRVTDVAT
In short: as §1

USP9X = USP9X (UniProt Q93008)
Sequence of USP9X (Q93008 whole entry): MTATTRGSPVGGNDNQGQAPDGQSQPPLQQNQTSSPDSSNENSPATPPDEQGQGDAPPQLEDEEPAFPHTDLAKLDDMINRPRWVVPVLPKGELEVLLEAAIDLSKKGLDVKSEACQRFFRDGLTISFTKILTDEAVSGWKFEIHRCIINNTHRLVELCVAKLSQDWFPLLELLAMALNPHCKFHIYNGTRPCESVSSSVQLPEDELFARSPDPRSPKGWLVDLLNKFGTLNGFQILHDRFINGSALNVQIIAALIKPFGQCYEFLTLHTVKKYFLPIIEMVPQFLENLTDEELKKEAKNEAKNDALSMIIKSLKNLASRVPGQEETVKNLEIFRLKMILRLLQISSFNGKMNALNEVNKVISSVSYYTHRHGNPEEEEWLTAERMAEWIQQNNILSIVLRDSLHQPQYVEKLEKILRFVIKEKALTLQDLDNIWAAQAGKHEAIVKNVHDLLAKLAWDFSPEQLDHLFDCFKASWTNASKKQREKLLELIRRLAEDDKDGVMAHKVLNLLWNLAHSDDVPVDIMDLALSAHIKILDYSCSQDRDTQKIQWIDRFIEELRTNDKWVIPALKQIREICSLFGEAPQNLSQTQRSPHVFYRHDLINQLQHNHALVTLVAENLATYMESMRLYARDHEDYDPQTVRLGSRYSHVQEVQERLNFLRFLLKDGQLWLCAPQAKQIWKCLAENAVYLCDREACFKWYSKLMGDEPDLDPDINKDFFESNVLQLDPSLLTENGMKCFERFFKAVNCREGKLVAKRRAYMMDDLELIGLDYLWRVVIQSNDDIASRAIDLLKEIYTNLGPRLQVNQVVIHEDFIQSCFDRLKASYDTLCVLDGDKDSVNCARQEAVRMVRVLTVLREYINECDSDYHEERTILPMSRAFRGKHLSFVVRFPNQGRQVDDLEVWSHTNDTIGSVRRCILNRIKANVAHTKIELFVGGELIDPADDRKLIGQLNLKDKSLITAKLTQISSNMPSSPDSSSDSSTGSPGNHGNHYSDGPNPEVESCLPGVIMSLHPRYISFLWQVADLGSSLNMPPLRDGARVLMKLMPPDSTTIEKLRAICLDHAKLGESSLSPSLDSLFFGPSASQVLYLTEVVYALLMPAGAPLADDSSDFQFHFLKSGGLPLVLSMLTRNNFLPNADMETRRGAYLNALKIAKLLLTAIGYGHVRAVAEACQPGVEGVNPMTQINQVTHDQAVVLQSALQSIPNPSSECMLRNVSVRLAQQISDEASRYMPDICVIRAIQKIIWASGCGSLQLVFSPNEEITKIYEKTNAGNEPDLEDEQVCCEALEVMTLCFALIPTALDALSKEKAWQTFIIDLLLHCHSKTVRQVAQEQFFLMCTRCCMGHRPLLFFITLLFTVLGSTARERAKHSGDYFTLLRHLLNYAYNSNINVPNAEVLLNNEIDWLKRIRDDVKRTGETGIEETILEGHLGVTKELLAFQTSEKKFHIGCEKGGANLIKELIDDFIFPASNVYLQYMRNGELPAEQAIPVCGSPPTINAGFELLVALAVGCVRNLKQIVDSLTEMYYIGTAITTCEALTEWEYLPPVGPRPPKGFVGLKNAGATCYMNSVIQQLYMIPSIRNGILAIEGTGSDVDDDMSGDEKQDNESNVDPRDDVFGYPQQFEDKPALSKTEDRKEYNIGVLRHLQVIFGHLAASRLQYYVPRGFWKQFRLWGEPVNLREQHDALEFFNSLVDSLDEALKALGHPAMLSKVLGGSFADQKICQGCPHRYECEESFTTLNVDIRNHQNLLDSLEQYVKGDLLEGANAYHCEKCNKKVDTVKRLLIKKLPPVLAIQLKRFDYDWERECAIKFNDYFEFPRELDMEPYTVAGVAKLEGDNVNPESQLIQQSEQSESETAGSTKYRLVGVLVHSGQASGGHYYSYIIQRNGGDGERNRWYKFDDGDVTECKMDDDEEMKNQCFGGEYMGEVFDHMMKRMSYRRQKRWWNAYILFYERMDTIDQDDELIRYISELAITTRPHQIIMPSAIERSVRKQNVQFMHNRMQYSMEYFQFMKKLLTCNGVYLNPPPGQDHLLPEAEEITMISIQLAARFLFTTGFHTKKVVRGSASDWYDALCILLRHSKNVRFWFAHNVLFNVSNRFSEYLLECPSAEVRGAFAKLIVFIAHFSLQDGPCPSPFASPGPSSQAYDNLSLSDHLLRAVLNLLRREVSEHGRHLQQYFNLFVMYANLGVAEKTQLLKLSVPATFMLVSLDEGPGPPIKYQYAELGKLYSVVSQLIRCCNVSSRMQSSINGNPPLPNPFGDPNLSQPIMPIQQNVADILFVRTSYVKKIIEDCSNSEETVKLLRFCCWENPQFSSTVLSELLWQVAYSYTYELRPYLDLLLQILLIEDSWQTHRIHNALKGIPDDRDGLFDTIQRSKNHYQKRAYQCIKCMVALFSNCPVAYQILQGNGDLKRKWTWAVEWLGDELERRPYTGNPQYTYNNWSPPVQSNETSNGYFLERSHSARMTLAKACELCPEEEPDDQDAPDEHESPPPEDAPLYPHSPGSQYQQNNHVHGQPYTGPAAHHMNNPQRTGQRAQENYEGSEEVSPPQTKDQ
In short: as §1

UniProt O00487 = biological target: UniProt O00487
Sequence of UniProt O00487 (O00487 whole entry): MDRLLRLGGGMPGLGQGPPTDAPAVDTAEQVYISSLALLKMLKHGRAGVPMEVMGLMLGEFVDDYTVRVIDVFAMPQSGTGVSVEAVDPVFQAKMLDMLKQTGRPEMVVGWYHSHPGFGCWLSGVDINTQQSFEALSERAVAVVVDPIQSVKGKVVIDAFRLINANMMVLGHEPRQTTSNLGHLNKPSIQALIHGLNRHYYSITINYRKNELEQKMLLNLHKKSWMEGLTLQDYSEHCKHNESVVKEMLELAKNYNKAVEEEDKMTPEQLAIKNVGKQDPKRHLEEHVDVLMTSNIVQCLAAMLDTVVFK
In short: as §1

Measured: log2 ratio of Biotin-Ahx-Ub-VS probe labelling

O=C(CCl)N(Cc1ccsc1)C1CC1
active: USP48 -1.14 | USP7 -1.25
inactive: USP42 -0.0609 | USP46 0.201 | USP47 -0.631 | USP5 0.243 | USP54 0.171 | USP8 0.0752 | USP9X -0.139 | UniProt O00487 0.0101
